From PubChem
This is a sample that favours compounds with a hit; in the whole collection about 0.71% have one here.
TAG inh: inhibitors of triacylglycerol accumulation, primary screen, cell-based, uHTS, fluorescence, H9c2 | H9c2 cells, Nile Red lipid (TAG) fluorescence; cells loaded with 200 µM oleic acid | inhibition, % at 12.5 µM | actives 0.66% (n = 230,000);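 active = pattern-corrected inhibition of lipid staining of at least 50% with the nuclear-stain viability signal not falling by more than 50%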;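 also: 0% = DMSO wells and 100% = triacsin C control wells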
MIN6 prolif-1: inducers of MIN6 beta-cell proliferation, primary screen, ATP luminescence, uHTS | MIN6 cells proliferation, ATPlite luminescence, 48 h; cells starved in 0.2% serum; 100% = growth in 10% serum | proliferation, % at 10 µM | actives 0.29% (n = 330,000);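 active = compounds whose signal lies at least 3.5 SD above the mean of all wells on their plate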;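 also: 0% = DMSO-treated cells in low-serum medium and 100% = 10% serum control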
hiPSC survival: enhancers of single-cell hiPSC survival, primary screen, ATPlite luminescence. AID 602274, 2012. survival enhancement, % at 20 µM. actives 0.044% (n = 360,000). 100% = ROCK inhibitor wells, 0% = DMSO; in the data active = survival enhancement above about 18%;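 also: cells exposed to compounds for 16 hours before the ATP read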
MIN6 prolif-2: inducers of beta-cell proliferation in MIN6, confirmation, MIN6 cells, mouse. proliferation increase, % at 50 µM. ATPlite luminescence, 48 h; cells kept in 0.2% serum; scaled between 0.2% and 10% serum. shares compounds with MIN6 prolif-1. 920 tested, under 10 active;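 active = proliferation increase above 40% at any of the four tested concentrations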
* hit, by the source's call; . = no result shown.

SMILES	TAG inh	MIN6 prolif-1	hiPSC survival	MIN6 prolif-2
CCc1nc2ccc(C(=O)NCCOc3ccc(OC)cc3)cn2c1N(CC)Cc1ccc(OC)c(OC)c1	19	.	-3	.
CC(C)(C)Cc1c(-c2ccc(C#N)cc2)nc2c(Cl)cc(C(F)(F)F)cn12	.	.	1	.
COc1cc(/C(C)=N/NC(=O)c2nnn(-c3nonc3N)c2-c2cccs2)ccc1O	.	4.6*	0	-4
Cc1ccc(-c2ccc(/C=C3\SC(N4CCOCC4)=NC3=O)o2)cc1	132	-4	-1	.
Cc1cc(C)nc(NC(=S)NC(=O)c2ccccc2F)n1	-4	-2	0	.
O=S(=O)(Cc1ccccc1)C(c1ccccc1)S(=O)(=O)Cc1ccccc1	-24	.	-1	.
Cc1ccc([C@@H]2C[C@H]3[C@@H](CN2S(=O)(=O)c2ccc(C)cc2)C(=O)C[C@@H](c2ccc(Cl)cc2)N3S(=O)(=O)c2ccc(C)cc2)cc1	26	.	-4	.
COc1ccccc1-c1cc(C(F)(F)F)nc(S(=O)(=O)CCCC(=O)NCc2ccc(F)cc2)n1	82	-7	0	.
O=c1[nH]c(=S)[nH]c2c1[C@H](CCc1cccc(Cl)c1)O[C@H](C1CC1)C2	.	.	0	.
O=C(Nc1ccc(-c2csc(Nc3ccc(Cl)cc3)n2)cc1)c1cccc(C(F)(F)F)c1	.	-7	.	.
COc1ccc(-c2noc(CN(C)C(=O)CCCN3C(=O)[C@H]4CC=CC[C@H]4C3=O)n2)cc1	-18	.	-4	.
O=[N+]([O-])c1ccc(N2CCCC2)cc1NC1CC1	.	11*	0	-2
CCOC(=O)c1cccc2c1-c1ccccc1/C2=N/O	.	-2	-1	.
CCN1C(=O)[C@H]2[C@H]3CN=C(SCc4ccc(Cl)cc4)N3[C@@](Cc3ccccc3)(C(=O)OC)[C@H]2C1=O	6	.	1	.
CC(C)OP(=O)(c1ccc(N(C)C)cc1)C(O)c1ccc(Br)cc1 (stereo unspecified)	.	9.0*	0	-1
COc1ccc(-c2nc3ccc(C)cn3c2Cc2ccsc2)cc1OC	.	.	-2	.
CC[C@H](C)[C@@H](CNC)NC[C@@H](Cc1ccc(O)cc1)NCC(C)(C)C	4	-8	-3	.
C=CCC[C@@H](Cc1ccc(F)cc1)C(=O)OC[C@H](C)NC(=O)[C@@H](CC=C)CC(=O)N[C@@H](CO)Cc1ccccc1	2	-4	-2	.
COC(=O)[C@H](CCSC)NC(=O)NCc1ccc(S(N)(=O)=O)cc1	.	8.2*	-2	-3
O=C(Nc1cccc(Cl)c1)Nc1cnccn1	14	-3	1	.
Cc1nnc(SCC(=O)Nc2ccc(OC(F)F)c(Cl)c2)n(N)c1=O	19	0	0	.
CSc1ccc(C(O)c2ncc(-c3ccccc3F)[nH]2)cc1 (stereo unspecified)	-13	.	3	.
CSc1ccc(Cn2c(C)c(C(=O)NCc3ccc4c(c3)OCO4)sc2=O)cc1	-38	.	-2	.
OC(c1ccc(Cl)cc1)c1nccc2ccccc12 (stereo unspecified)	6	5.5*	-1	-6
CS(=O)(=O)NCCNc1ccc(Cl)cc1[N+](=O)[O-]	.	7.7*	0	-1
SMILES	TAG inh	MIN6 prolif-1	hiPSC survival	MIN6 prolif-2
COc1ccc(C)cc1NC(=O)CSc1nnc(-c2ccco2)n1N	.	0	-1	.
O=C(c1ccco1)N1CCN(c2ccc([N+](=O)[O-])c(N3CCOCC3)c2)CC1	-5	9.7*	0	1
CC(C)(C)NC(=O)N1CCN(c2nc(-c3ccccc3)ns2)CC1	-21	1	0	.
CC(C)(C)c1csc(NC(=O)Cc2cccs2)n1	14	-1	0	.
CC(=O)c1ccc2c(c1)N(CCCN1CCC(CCO)CC1)c1ccccc1S2	27	-7	-3	.
O=C(Nc1ccccc1Br)c1cccc2ccccc12	-1	8.7*	0	-3
CCCCNc1c(-c2cccnc2)nc2nc(C)cc(C)n12	.	.	0	.
C=C[C@@]1(C)CC(=O)[C@]2(O)[C@@]3(C)[C@@H](O)CCC(C)(C)[C@@H]3[C@H](O)[C@H](OC(C)=O)[C@@]2(C)O1	-5	17*	10	6
CCN(CC)C(=O)[C@]1(c2ccccc2)C[C@@H]1CN	.	12*	.	1
Cc1ccc(S(=O)(=O)c2cc3ccccc3oc2=Nc2ccc3c(c2)OCO3)cc1	10	-2	0	.
COC(=O)c1ccc(SC)cn1	2	11*	1	0
O=C(Nc1nnc([C@@H]2C[C@H](O)[C@@H](CO)O2)s1)Nc1ccccc1C(F)(F)F	-3	.	6	.
CCc1nc2ccc(C(=O)NCCCN3CCCC3=O)cn2c1N(CC)C(C)=O	-8	.	0	.
COc1ccc(COC(=O)C2=C(C)NC(=O)NC2c2ccc(OC)c(OC)c2)cc1 (stereo unspecified)	5	6.2*	2	3
Cc1cc2nc(-c3ccc(=O)[nH]c3)n(C)c2cc1C	.	.	0	.
CCOC1=C2[C@@H](CN(S(=O)(=O)c3ccc(C)cc3)[C@H]2c2cccs2)[C@H]2C(=O)N(c3ccccc3)C(=O)[C@H]2C1	.	.	-1	.
CC(C)=C[C@H]1C[C@H](C)[C@H]2CC[C@H](C)c3c(O[C@@H]4O[C@@H](C)[C@@H](O)[C@@H](O)[C@@H]4O)c(O)c(C)c1c32	.	.	-1	.
O=C(CN(Cc1ccco1)C(=O)c1ccc(Cl)cc1)Nc1c(Cl)cc(Cl)cc1Cl	.	0	-2	.
Cc1cnc2nc(-c3ccccc3)ccc2c1	.	.	-1	.
CCS(=O)(=O)N1CCN(C(=O)c2ccc3nc(C)c(N(C)C(=O)CCc4ccccc4)n3c2)CC1	-7	.	1	.
CCN(C[C@H]1N[C@@](CC)(C(=O)OC)[C@H]2C(=O)N(Cc3ccccc3)C(=O)[C@@H]12)S(=O)(=O)c1ccc(-c2ccccc2)cc1	45	-2	-2	.
COc1cccc(/C=N/n2c(C3CCCCC3)n[nH]c2=S)c1	.	6.9*	0	-6
Cc1cc(C)n(CCCNC(=O)COc2ccc([N+](=O)[O-])cc2)n1	25	-1	0	.
CC(=O)NC(c1ccccc1)c1nc(-c2cc3ccccc3o2)cs1 (stereo unspecified)	8	.	1	.
CCOC(=O)N1CCN(C(=O)C[C@@H]2C[C@@]3(C(=O)OC)CCCCC=C3N(Cc3cccc4ccccc34)C2=O)CC1	.	.	-1	.
COc1ccc(OC)c(NC(=O)CCn2cccc2)c1	.	7.5*	0	-1
CC(=O)c1sc(N/N=C\c2ccc(N(C)C)cc2)nc1C	.	6.6*	0	2
CC(C)Sc1nc2c(cnn2-c2ccc(Cl)cc2)c(=O)[nH]1	.	11*	-1	-2
